Screens deposited in PubChem BioAssay by several laboratories.
HDAC3 inh = blocks human histone deacetylase 3; recombinant HDAC3, fluorogenic peptide/trypsin coupled, fluorescence; inhibition, % at 8.3 µM; hit rate 0.15% among 320,000; in the data active means inhibition above about 26%, passing the limit was not always enough
JMJD2C inh = inhibitors of human GASC-1 (JMJD2C) demethylase | hit rate 0.069% among 330,000 | inhibition, % at 2.35 µM | GST-JMJD2C(1-420) H3K9me3 demethylation, DELFIA europium | Q9H3R0;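 active means more than half of a compound's replicate wells show inhibition beyond 50%, single wells judged on their own value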;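 further: signal counts dimethyl H3K9 product captured on neutravidin plate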
PvdQ inh = P. aeruginosa PvdQ acylase inhibition; purified PvdQ acylase, fluorescence plate reader; inhibition, % at 10 µM; hit rate 0.063% among 340,000; AID 488965; in the data active means inhibition above about 30%, passing the limit was not always enough
PHOSPHO1 inh = blocks human PHOSPHO1 phosphatase activity. recombinant PHOSPHO1, absorbance phosphatase assay. inhibition, % at 13.3 µM. hit rate 1.1% among 290,000; in the data active means inhibition above about 60%
p-CIP stab down = compounds decreasing mouse p/CIP protein stability. Q05BA5. F442A p/CIP-EGFP cells, EGFP fluorescence, 16 h. decrease of EGFP signal, % at 10 µM. hit rate 0.01% among 290,000. AID 1984;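 active means EGFP signal decrease of at least 30% at 10 µM or well 3 SD below plate mean, unless failing retest; inactive means the rest, including hits failing retest or dose response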
Target sequence (Q05BA5 1-1403): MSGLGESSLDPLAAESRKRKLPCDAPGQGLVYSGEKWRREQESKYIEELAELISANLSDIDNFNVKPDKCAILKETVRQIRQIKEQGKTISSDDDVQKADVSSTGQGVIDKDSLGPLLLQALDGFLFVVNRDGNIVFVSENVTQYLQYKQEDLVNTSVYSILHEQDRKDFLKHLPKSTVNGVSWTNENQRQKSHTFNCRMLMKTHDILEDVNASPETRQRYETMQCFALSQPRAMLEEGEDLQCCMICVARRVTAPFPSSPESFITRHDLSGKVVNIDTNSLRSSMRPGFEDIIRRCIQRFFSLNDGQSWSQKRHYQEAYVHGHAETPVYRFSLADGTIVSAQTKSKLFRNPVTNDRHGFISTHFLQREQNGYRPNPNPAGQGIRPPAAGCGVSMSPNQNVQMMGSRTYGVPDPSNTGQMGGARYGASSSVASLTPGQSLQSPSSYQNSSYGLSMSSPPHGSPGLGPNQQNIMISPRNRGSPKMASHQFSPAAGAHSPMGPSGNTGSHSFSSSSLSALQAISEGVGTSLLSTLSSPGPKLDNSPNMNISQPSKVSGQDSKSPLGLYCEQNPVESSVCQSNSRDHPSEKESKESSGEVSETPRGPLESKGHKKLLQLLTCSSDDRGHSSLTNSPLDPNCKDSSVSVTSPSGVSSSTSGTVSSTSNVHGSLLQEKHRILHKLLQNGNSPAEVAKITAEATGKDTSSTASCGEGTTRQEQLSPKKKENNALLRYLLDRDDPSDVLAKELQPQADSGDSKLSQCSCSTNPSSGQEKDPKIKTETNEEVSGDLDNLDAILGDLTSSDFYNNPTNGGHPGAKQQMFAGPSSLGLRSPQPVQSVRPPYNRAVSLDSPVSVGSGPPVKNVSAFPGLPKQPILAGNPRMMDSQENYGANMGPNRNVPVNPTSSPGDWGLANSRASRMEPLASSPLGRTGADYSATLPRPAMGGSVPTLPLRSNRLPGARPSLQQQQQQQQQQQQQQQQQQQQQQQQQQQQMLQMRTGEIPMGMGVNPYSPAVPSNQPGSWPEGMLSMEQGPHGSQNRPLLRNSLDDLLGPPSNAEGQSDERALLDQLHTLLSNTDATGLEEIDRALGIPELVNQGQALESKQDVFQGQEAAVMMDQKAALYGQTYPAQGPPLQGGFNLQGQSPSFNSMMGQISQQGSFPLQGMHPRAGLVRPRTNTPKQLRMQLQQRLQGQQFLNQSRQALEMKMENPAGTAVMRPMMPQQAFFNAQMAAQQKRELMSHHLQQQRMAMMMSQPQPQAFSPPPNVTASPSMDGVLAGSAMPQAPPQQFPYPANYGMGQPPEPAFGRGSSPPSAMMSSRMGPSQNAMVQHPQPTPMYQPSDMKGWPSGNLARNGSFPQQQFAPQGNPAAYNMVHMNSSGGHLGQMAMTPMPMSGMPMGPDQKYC
SUMO Mot1 rescue = blocks SUMOylation pathway, rescuing yeast Mot1-301 growth. hit rate 1% among 320,000. S. cerevisiae Mot1-301 growth rescue, ATP luminescence, 38.5C; percent above DMSO median, 100 means doubled. AID 2716. growth rescue, % at 18.8 µM;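 active means every valid replicate shows activation above 250% relative to neutral control wells; inactive means the rest, any valid replicate at or below 250%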
Yeast Mot1 SUMO = yeast SUMO pathway inhibition in dose response | S. cerevisiae Mot1-301 galactose growth, ATP luminescence, 24 h; -100 = growth of slx-deleted rescue strain | shares compounds with SUMO Mot1 rescue | 2,300 tested, under 10 active | growth activity, percent, % at 42 µM;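 active means Signal drops as the depositor expects, and the fitted half-maximal dose is no more than ten times the top valid tested dose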;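 further: more negative values mean stronger growth rescue toward the control strain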
Each line names hits and unclear results; the compound was inactive in the other large screens (follow-up assays come after a bar, where shown). Only some compounds are listed: those with a hit (about 2.2% of all), similar ones and a draw of the others.

COCCn1c(SCC(=O)Nc2sccc2C(N)=O)nnc1-c1ccncc1	none (no result: JMJD2C inh)
N#Cc1cc2c(nc1SCc1cccnc1)CCC2	SUMO Mot1 rescue active | Yeast Mot1 SUMO inactive
Nc1nc(SCC(=O)c2ccc(F)cc2)n[nH]1	none
O=C(COc1ccc([N+](=O)[O-])cc1)Nc1ccc(C(=O)NCc2cccnc2)cc1	SUMO Mot1 rescue 481.2 | Yeast Mot1 SUMO inactive
C/C(CCC(C)C)=N\NS(=O)(=O)c1ccc(C)c([N+](=O)[O-])c1	none
O=C(Nc1ccc([N+](=O)[O-])cn1)C1CC1	SUMO Mot1 rescue 572.7 | Yeast Mot1 SUMO inactive
Cc1ccc2[nH]c(=O)c(NC(N)=S)nc2c1	none
NC(=O)c1nsc(C(=O)N(Cc2ccc(F)cc2)C(C(=O)NC2CCCC2)c2ccco2)c1N (stereo not drawn)	SUMO Mot1 rescue 876 | Yeast Mot1 SUMO inactive
c1ccc(CNc2ccc3ccccc3n2)nc1	SUMO Mot1 rescue 364.7 | Yeast Mot1 SUMO inactive
O=C(O)C1(Nc2ccccc2Cl)CCCC1	none (no result: HDAC3 inh, JMJD2C inh, PHOSPHO1 inh, p-CIP stab down, SUMO Mot1 rescue)
O=C(CN(C(=O)c1csnn1)c1ccccc1Cl)NC1CCCC1	none
CCN1CCN(C(=S)Nc2ccc(Cl)c(Cl)c2)CC1	none
CC(C)CC(=O)Nc1ccc(-c2nc3ccccc3c(=O)[nH]2)cc1	none
CCN(CC)C(=O)Cn1c(=O)n(CCCCCC(=O)Nc2ccccc2)c(=O)c2sccc21	none
COc1cc(C(=O)Nc2sc(C)c(C)c2C(=O)O)cc(OC)c1OC	none
CC(NC(=O)Cc1ccccc1)c1nc2ccccc2[nH]1 (stereo not drawn)	none (no result: HDAC3 inh)
CCOc1ccc(C(=O)NNC2CC(=O)N(CCc3ccccc3)C2=O)cc1OC (stereo not drawn)	SUMO Mot1 rescue 737 | Yeast Mot1 SUMO inactive
Cc1ccc(S(=O)(=O)Oc2ccc(/C=C3\N=C(c4cccc(C)c4)OC3=O)cc2)cc1	SUMO Mot1 rescue active | Yeast Mot1 SUMO inactive
COc1cc(C(=O)Nc2sc3c(c2C(=O)O)CCC(C)C3)cc(OC)c1OC (stereo not drawn)	SUMO Mot1 rescue 438 | Yeast Mot1 SUMO inactive
O=C(c1ccc2c(=O)n(Cc3ccccc3Cl)c(=S)[nH]c2c1)N1CCOCC1	SUMO Mot1 rescue 422 | Yeast Mot1 SUMO inactive
O=C(COc1cccc2cccnc12)N1CCc2ccccc21	SUMO Mot1 rescue 561 | Yeast Mot1 SUMO inactive
COC(=O)[C@H](Cc1ccccc1)NC(=O)NC(C)CCc1ccccc1 (stereo partly drawn)	SUMO Mot1 rescue 871.1 (no result: PHOSPHO1 inh) | Yeast Mot1 SUMO inactive
C[C@@]12C(=O)Nc3cc(Cl)ccc3C(=O)N1[C@H]1c3ccccc3OC[C@@H]1[C@@H]2c1ccccc1	SUMO Mot1 rescue 454.3 (no result: PHOSPHO1 inh, p-CIP stab down) | Yeast Mot1 SUMO inactive
Cc1nc2ccccc2c(=O)n1NC(=O)COc1ccccc1	none
CCCCNS(=O)(=O)c1ccc2c(c1)oc(=O)n2CC(=O)OCC	SUMO Mot1 rescue 540 | Yeast Mot1 SUMO inactive
O=C(NCC(c1cccs1)N1CCOCC1)c1ccccc1NS(=O)(=O)c1cc([N+](=O)[O-])ccc1Cl (stereo not drawn)	SUMO Mot1 rescue 504 | Yeast Mot1 SUMO inactive
COc1ccc(C(=O)COC(=O)CCCC(=O)NC2CCCCC2)cc1	none
Cc1ccc(NC(=O)Cn2nnc(C(=O)NCc3ccc4c(c3)OCO4)c2N)cc1	SUMO Mot1 rescue 550 | Yeast Mot1 SUMO inactive
Cc1ccc(C)c(C(C)NC(=O)c2ccncc2)c1 (stereo not drawn)	SUMO Mot1 rescue 752 | Yeast Mot1 SUMO inactive
CNC(=O)c1ccccc1S(=O)c1ccccc1COC(C)=O (stereo not drawn)	SUMO Mot1 rescue 384 | Yeast Mot1 SUMO inactive
C/C(=N\NC(=O)c1nnn(-c2nonc2N)c1CSc1ccc(Cl)cc1)c1cccnc1	none
